The entries come from a sample that favours the strongest signals as a whole.
Assays:
Assay in all cases: glycan array binding signal (z-score within array); higher = stronger binding
Settings in all cases: glycan notation: IUPAC condensed, linker removed
[1] = target: Fuc(a1-2)Gal(b1-3)GlcNAc(b1-2)Man(a1-3)[Fuc(a1-2)Gal(b1-3)GlcNAc(b1-2)Man(a1-6)]Man(b1-4)GlcNAc(b1-4)[Fuc(a1-6)]GlcNAc
Procedure, shortened: (§1)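 Arrays were curated from the Consortium for Functional Glycomics database, 3228 in total, and kept only where the protein sequence was available. Binding is expressed as a within-array Z-score. This score was averaged across arrays of the same protein sequence at different concentrations or buffers and across linkers, and negative values can be read as non-binding.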

[2] = target: Fuc(a1-2)Gal(b1-3)GlcNAc(b1-3)[Neu5Ac(a2-6)Gal(b1-4)GlcNAc(b1-6)]Gal(b1-4)Glc
Procedure, shortened: as §1

[3] = target: Fuc(a1-2)Gal(b1-4)GlcNAc(b1-2)[Fuc(a1-2)Gal(b1-4)GlcNAc(b1-4)]Man(a1-3)[Fuc(a1-2)Gal(b1-4)GlcNAc(b1-2)Man(a1-6)]Man(b1-4)GlcNAc(b1-4)GlcNAc
Procedure, shortened: as §1

[4] = target: Fuc(a1-2)Gal(b1-4)GlcNAc(b1-6)GalNAc
Procedure, shortened: as §1

[5] = target: Fuc(a1-2)Gal6S(b1-3)GlcNAc6S
Procedure, shortened: as §1

[6] = target: Fuc(a1-2)[Gal(a1-3)]Gal(b1-3)GlcNAc(b1-2)Man(a1-3)[Fuc(a1-2)[Gal(a1-3)]Gal(b1-3)GlcNAc(b1-2)Man(a1-6)]Man(b1-4)GlcNAc(b1-4)GlcNAc
Procedure, shortened: as §1

[7] = target: Fuc(a1-2)[Gal(a1-3)]Gal(b1-3)GlcNAc(b1-6)GalNAc
Procedure, shortened: as §1

[8] = target: Fuc(a1-2)[Gal(a1-3)]Gal(b1-4)GlcNAc
Procedure, shortened: as §1

[9] = target: Fuc(a1-2)[Gal(a1-3)]Gal(b1-4)[Fuc(a1-3)]GlcNAc(b1-3)GalNAc
Procedure, shortened: as §1

[10] = target: Fuc(a1-2)[GalNAc(a1-3)]Gal(b1-4)GlcNAc(b1-2)Man(a1-3)[Fuc(a1-2)[GalNAc(a1-3)]Gal(b1-4)GlcNAc(b1-2)Man(a1-6)]Man(b1-4)GlcNAc(b1-4)[Fuc(a1-6)]GlcNAc
Procedure, shortened: as §1

[11] = target: Fuc(a1-2)[GalNAc(b1-3)]Gal
Procedure, shortened: as §1

Fuc(a1-4)GlcNAc = target: Fuc(a1-4)GlcNAc
Procedure, shortened: as §1

[12] = target: Gal(a1-3)Gal(b1-3)[Fuc(a1-4)]GlcNAc(b1-2)Man(a1-3)[Gal(a1-3)Gal(b1-3)[Fuc(a1-4)]GlcNAc(b1-2)Man(a1-6)]Man(b1-4)GlcNAc(b1-4)GlcNAc
Procedure, shortened: as §1

Gal(a1-3)GalNAc = target: Gal(a1-3)GalNAc
Procedure, shortened: as §1

Gal(b1-3)Gal(b1-4)GlcNAc = target: Gal(b1-3)Gal(b1-4)GlcNAc
Procedure, shortened: as §1

[13] = target: Gal(b1-3)GlcNAc(a1-6)Gal(b1-4)GlcNAc
Procedure, shortened: as §1

[14] = target: Gal(b1-3)GlcNAc(b1-3)Gal(b1-4)GlcNAc(b1-2)Man(a1-3)[Gal(b1-3)GlcNAc(b1-3)Gal(b1-4)GlcNAc(b1-2)Man(a1-6)]Man(b1-4)GlcNAc(b1-4)GlcNAc
Procedure, shortened: as §1

[15] = target: Gal(b1-3)GlcNAc(b1-6)Gal(b1-4)GlcNAc
Procedure, shortened: as §1

[16] = target: Gal(b1-3)GlcNAc(b1-6)GalNAc
Procedure, shortened: as §1

Gal(b1-4)Gal = target: Gal(b1-4)Gal
Procedure, shortened: as §1

Gal(b1-4)Glc6S = target: Gal(b1-4)Glc6S
Procedure, shortened: as §1

[17] = target: Gal(b1-4)GlcNAc(a1-6)Gal(b1-4)GlcNAc
Procedure, shortened: as §1

[18] = target: Gal(b1-4)GlcNAc(b1-2)[Gal(b1-4)GlcNAc(b1-4)]Man(a1-3)[Gal(b1-4)GlcNAc(b1-2)[Gal(b1-4)GlcNAc(b1-6)]Man(a1-6)]Man(b1-4)GlcNAc(b1-4)GlcNAc
Procedure, shortened: as §1

[19] = target: Gal(b1-4)GlcNAc(b1-2)[Gal(b1-4)GlcNAc(b1-6)]Man(a1-6)[Gal(b1-4)GlcNAc(b1-2)Man(a1-3)]Man(b1-4)GlcNAc(b1-4)[Fuc(a1-6)]GlcNAc
Procedure, shortened: as §1

[20] = target: Gal(b1-4)GlcNAc(b1-3)Gal(b1-3)GalNAc
Procedure, shortened: as §1

[21] = target: Gal(b1-4)GlcNAc(b1-3)Gal(b1-4)[Fuc(a1-3)]GlcNAc(b1-3)Gal(b1-4)[Fuc(a1-3)]GlcNAc
Procedure, shortened: as §1

[22] = target: Gal(b1-4)GlcNAc(b1-6)GalNAc
Procedure, shortened: as §1

[23] = target: Gal3S(b1-4)[Fuc(a1-3)]GlcNAc
Procedure, shortened: as §1

Gal6S(b1-4)GlcNAc = target: Gal6S(b1-4)GlcNAc
Procedure, shortened: as §1

GalNAc(a1-3)Gal = target: GalNAc(a1-3)Gal
Procedure, shortened: as §1

[24] = target: GalNAc(a1-3)GalNAc(b1-3)Gal(a1-4)Gal(b1-4)Glc
Procedure, shortened: as §1

GalNAc(b1-3)Gal = target: GalNAc(b1-3)Gal
Procedure, shortened: as §1

GalNAc(b1-3)GlcNAc = target: GalNAc(b1-3)GlcNAc
Procedure, shortened: as §1

GalNAc(b1-4)GlcNAc = target: GalNAc(b1-4)GlcNAc
Procedure, shortened: as §1

[25] = target: GalNAc(b1-4)GlcNAc(b1-3)GalNAc(b1-4)GlcNAc
Procedure, shortened: as §1

GalNAc(b1-4)GlcNAc6S = target: GalNAc(b1-4)GlcNAc6S
Procedure, shortened: as §1

[26] = target: Glc(a1-6)Glc(a1-6)Glc(a1-6)Glc
Procedure, shortened: as §1

Glc(b1-6)Glc = target: Glc(b1-6)Glc
Procedure, shortened: as §1

GlcA(b1-3)Gal = target: GlcA(b1-3)Gal
Procedure, shortened: as §1

GlcA(b1-3)GlcNAc = target: GlcA(b1-3)GlcNAc
Procedure, shortened: as §1

[27] = target: GlcNAc(b1-3)Gal(b1-4)GlcNAc(b1-3)Gal(b1-4)GlcNAc(b1-3)Gal(b1-4)GlcNAc(b1-3)Gal(b1-4)GlcNAc(b1-2)[GlcNAc(b1-3)Gal(b1-4)GlcNAc(b1-3)Gal(b1-4)GlcNAc(b1-3)Gal(b1-4)GlcNAc(b1-3)Gal(b1-4)GlcNAc(b1-6)]Man(a1-6)[GlcNAc(b1-3)Gal(b1-4)GlcNAc(b1-3)Gal(b1-4)GlcNAc(b1-3)Gal(b1-4)GlcNAc(b1-3)Gal(b1-4)GlcNAc(b1-2)Man(a1-3)]Man(b1-4)GlcNAc(b1-4)[Fuc(a1-6)]GlcNAc
Procedure, shortened: as §1

[28] = target: GlcNAc(b1-3)Gal(b1-4)GlcNAc(b1-6)[Gal(b1-3)]GalNAc
Procedure, shortened: as §1

GlcNAc(b1-6)GalNAc = target: GlcNAc(b1-6)GalNAc
Procedure, shortened: as §1

[29] = target: Man(a1-2)Man(a1-2)Man(a1-3)Man
Procedure, shortened: as §1

[30] = target: Man(a1-3)[Man(a1-6)]Man(a1-6)[Man(a1-2)Man(a1-3)]Man(b1-4)GlcNAc(b1-4)GlcNAc
Procedure, shortened: as §1

[31] = target: Neu5Ac(a2-3)Gal(b1-3)GlcNAc(b1-3)Gal(b1-4)GlcNAc
Procedure, shortened: as §1

[32] = target: Neu5Ac(a2-3)Gal(b1-3)[Fuc(a1-4)]GlcNAc
Procedure, shortened: as §1

[33] = target: Neu5Ac(a2-3)Gal(b1-4)GlcNAc(b1-2)Man
Procedure, shortened: as §1

[34] = target: Neu5Ac(a2-3)Gal(b1-4)GlcNAc(b1-3)Gal
Procedure, shortened: as §1

[35] = target: Neu5Ac(a2-3)Gal(b1-4)GlcNAc(b1-3)Gal(b1-4)GlcNAc(b1-2)Man(a1-3)[Neu5Ac(a2-3)Gal(b1-4)GlcNAc(b1-3)Gal(b1-4)GlcNAc(b1-2)Man(a1-6)]Man(b1-4)GlcNAc(b1-4)GlcNAc
Procedure, shortened: as §1

[36] = target: Neu5Ac(a2-3)Gal(b1-4)[Fuc(a1-3)]GlcNAc(b1-3)Gal(b1-4)GlcNAc
Procedure, shortened: as §1

[37] = target: Neu5Ac(a2-3)Gal(b1-4)[Fuc(a1-3)]GlcNAc(b1-6)[Gal(b1-3)]GalNAc
Procedure, shortened: as §1

[38] = target: Neu5Ac(a2-6)Gal(b1-4)GlcNAc(b1-2)Man
Procedure, shortened: as §1

[39] = target: Neu5Ac(a2-6)Gal(b1-4)GlcNAc(b1-2)Man(a1-6)[Gal(b1-4)GlcNAc(b1-2)Man(a1-3)]Man(b1-4)GlcNAc(b1-4)GlcNAc
Procedure, shortened: as §1

[40] = target: Neu5Ac(a2-8)Neu5Ac(a2-8)Neu5Ac(a2-3)[Gal(b1-3)GalNAc(b1-4)]Gal(b1-4)Glc
Procedure, shortened: as §1

Neu5Ac(b2-6)GalNAc = target: Neu5Ac(b2-6)GalNAc
Procedure, shortened: as §1

B1: MGL2 (Mus musculus), Q8JZN1 (protein)
chain: MTMRYENFQNLEREEKNQEMRNGDKKGGMESPKFALIPSQSFLWRILSWTHLLLFSLGLSLLLLVVISVIGSQNSQLRRDLGTLRAILDNTTSKIKAEFQSLDSRADNFEKGISSLKVDVEDHRQELQAGRDLSQKVTSLESTLEKREQALKTDLSDLTDHVQQLETDLKALTCQLANLKNNGSEVACCPLHWTEHEGSCYWFSESEKSWPEADKYCRLENSHLVVVNSLEEQNFLQNRLANVLSWMGLTDQNGPWRWVDGTDFDKGFKNWRPLQPDNWHGHMLGGGEDCAHFSYDGRWNDDVCQRHYHWICETELGKASSAHSPQLIASVP
glycan array binding signal (z-score) [1]: -0.201
glycan array binding signal (z-score) [2]: -0.188
glycan array binding signal (z-score) [3]: -0.106
glycan array binding signal (z-score) [4]: 1.79
glycan array binding signal (z-score) [5]: 0.028
glycan array binding signal (z-score) [6]: -0.255
glycan array binding signal (z-score) [7]: 0.323
glycan array binding signal (z-score) [8]: -0.162
glycan array binding signal (z-score) [9]: -0.252
glycan array binding signal (z-score) [10]: -0.211
glycan array binding signal (z-score) [11]: 12.2
glycan array binding signal (z-score) (Fuc(a1-4)GlcNAc): 0.024
glycan array binding signal (z-score) [12]: -0.193
glycan array binding signal (z-score) (Gal(a1-3)GalNAc): -0.18
glycan array binding signal (z-score) (Gal(b1-3)Gal(b1-4)GlcNAc): -0.137
glycan array binding signal (z-score) [13]: 0.067
glycan array binding signal (z-score) [14]: -0.097
glycan array binding signal (z-score) [15]: -0.035
glycan array binding signal (z-score) [16]: 2.02
glycan array binding signal (z-score) (Gal(b1-4)Gal): -0.267
glycan array binding signal (z-score) (Gal(b1-4)Glc6S): -0.225
glycan array binding signal (z-score) [17]: -0.091
glycan array binding signal (z-score) [18]: -0.247
glycan array binding signal (z-score) [19]: -0.193
glycan array binding signal (z-score) [20]: -0.14
glycan array binding signal (z-score) [21]: -0.1
glycan array binding signal (z-score) [22]: 3.5
glycan array binding signal (z-score) [23]: -0.228
glycan array binding signal (z-score) (Gal6S(b1-4)GlcNAc): -0.276
glycan array binding signal (z-score) (GalNAc(a1-3)Gal): 1.48
glycan array binding signal (z-score) [24]: -0.259
glycan array binding signal (z-score) (GalNAc(b1-3)Gal): 4.95
glycan array binding signal (z-score) (GalNAc(b1-3)GlcNAc): 8.82
glycan array binding signal (z-score) (GalNAc(b1-4)GlcNAc): 5.73
glycan array binding signal (z-score) [25]: 2.48
glycan array binding signal (z-score) (GalNAc(b1-4)GlcNAc6S): 3.46
glycan array binding signal (z-score) [26]: 0.014
glycan array binding signal (z-score) (Glc(b1-6)Glc): -0.253
glycan array binding signal (z-score) (GlcA(b1-3)Gal): -0.219
glycan array binding signal (z-score) (GlcA(b1-3)GlcNAc): 0.307
glycan array binding signal (z-score) [27]: -0.062
glycan array binding signal (z-score) [28]: -0.047
glycan array binding signal (z-score) (GlcNAc(b1-6)GalNAc): 6.85
glycan array binding signal (z-score) [29]: -0.161
glycan array binding signal (z-score) [30]: -0.006
glycan array binding signal (z-score) [31]: -0.274
glycan array binding signal (z-score) [32]: -0.173
glycan array binding signal (z-score) [33]: -0.034
glycan array binding signal (z-score) [34]: -0.3
glycan array binding signal (z-score) [35]: 0.166
glycan array binding signal (z-score) [36]: -0.189
glycan array binding signal (z-score) [37]: -0.139
glycan array binding signal (z-score) [38]: -0.19
glycan array binding signal (z-score) [39]: -0.174
glycan array binding signal (z-score) [40]: -0.194
glycan array binding signal (z-score) (Neu5Ac(b2-6)GalNAc): -0.176

Source: the supplement of paper PMC8728848
